Sampled rows, rich in hits. Any-hit rate of the full collection: about 6.5%.
HCMV antiviral – inhibitors of human cytomegalovirus; 410,000 tested, 4.5% active; activity change, negative = inhibition, % at 57.5 µM; HFF cells, HCMV-luciferase reporter, 72 h; stronger effect = lower value; in the data active = activity change below about -60%; inconclusive = no clear call, values can overlap the other calls; inactive = above about -39%
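HFF cells seeded 16 h at 37C, treated with compounds, infected with luciferase-reporter HCMV at MOI 1 PFU/cell; luciferase read at 72 h post infection, normalized to buffer-only and Salinomycin controls.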
Vaccinia mCherry – inhibitors of vaccinia virus infection (mCherry reporter signal); Vaccinia virus mCherry reporter infection, fluorescence; Potency, µM (doses to about 36.5 µM), most hits filed as inhibitors; 310,000 tested, 0.63% active; AID 720579; calls by dose curve; tested in A549 cells; note: nearly all actives have a fitted effect of over 35% in size
Marburg entry inh – blocks Marburg virus binding to or entry into cells; Potency, µM (titrated, usually from 37.8 µM), hits mostly inhibitors; 300,000 tested, 1.8% active; AID 540276; Marburg virus pseudotyped entry inhibition, cell reporter; calls by dose curve; tested in HEK293 cells
FMDV inh – blocks foot and mouth disease virus; AID 1159524; FMDV antiviral cell-based qHTS; Potency, µM (doses to about 57.9 µM), usual class: inhibitors; 410,000 tested, 1.2% active; calls by dose curve; tested in HEK293T cells; note: read-out not given here; nearly all actives have a fitted effect of over 45% in size
VACV Venus inh – vaccinia inhibition (Venus reporter); Vaccinia virus Venus reporter expression, fluorescence; Potency, µM (top dose mostly 36.5 µM), most hits filed as inhibitors; 330,000 tested, 0.46% active; AID 720580; calls by dose curve; tested in A549 cells; note: nearly all actives have a fitted effect of over 30% in size
LASV entry inh – Lassa virus entry inhibition. Lassa virus pseudotype entry inhibition, cell reporter. Potency, µM (series often up to 37.9 µM), hits mostly inhibitors. 300,000 tested, 1.2% active; calls by dose curve; tested in HEK293 cells; note: nearly all actives have a fitted effect of over 50% in size
Large screens that a line does not name were inactive; ! = not confirmed by another sample.

CC(C)CCNC(=S)Nc1ccc(Br)cc1	HCMV antiviral inconclusive, Marburg entry inh inconclusive, VACV Venus inh inconclusive, LASV entry inh inconclusive
CCC(=NCCN1CCOCC1)c1c(O)n(-c2ccccc2C)c(=O)[nH]c1=O	none
COc1cc(OC)c(OC)cc1CN1CCOc2ccc(CN3C[C@@H](C)O[C@@H](C)C3)cc2C1	none (no result: HCMV antiviral, Marburg entry inh, LASV entry inh)
CCn1c(C(=O)NCc2ccc(OC(C)C)cc2)cc2oc3ccccc3c21	HCMV antiviral -79.0, Marburg entry inh inconclusive (no result: LASV entry inh)
Cn1cnc([N+](=O)[O-])c1Oc1cccc2ccccc12	Marburg entry inh inconclusive, FMDV inh 28µM, VACV Venus inh inconclusive
CCc1nnc(NC(=O)CSc2nc(C)cc(C)c2C#N)s1	Marburg entry inh 7.9µM, LASV entry inh inconclusive
O=C(c1ccc(Cl)cc1)C1CCCN(Cc2cccc3cnccc23)C1 (stereo unspecified)	HCMV antiviral -62, FMDV inh inconclusive (no result: Vaccinia mCherry, Marburg entry inh, VACV Venus inh, LASV entry inh)
C=CCc1ccccc1OCC(O)CN1CCN(c2ccccc2)CC1 (stereo unspecified)	none (no result: Marburg entry inh)
Cc1ncc2c(c1CNS(=O)(=O)N(C)C)CCN(C(=O)/C=C/c1ccccc1)C2	none (no result: HCMV antiviral, Marburg entry inh, LASV entry inh)
Cc1cccc(NC(=O)CSCC(=O)N(CCC(C)C)c2c(N)n(Cc3ccccc3)c(=O)[nH]c2=O)c1	Marburg entry inh inconclusive, LASV entry inh 10µM
C=CCn1c(SCC(=O)c2cc(C)n(C(C)COC)c2C)nc2sc(C)c(C)c2c1=O (stereo unspecified)	FMDV inh inconclusive, LASV entry inh 9.2µM (no result: Vaccinia mCherry, VACV Venus inh)
Cc1ccc(S(=O)(=O)c2nc(-c3ccccc3F)oc2N2CCCCC2)cc1	Marburg entry inh inconclusive, LASV entry inh inconclusive
COc1cc2c(cc1OC)[C@@H]1N(C)c3ccccc3[C@@]13CCN(S(=O)(=O)C(F)(F)F)C3=C2	none (no result: Vaccinia mCherry, Marburg entry inh, FMDV inh, VACV Venus inh, LASV entry inh)
Cc1cc(/C=N/n2c(COc3ccccc3C)nc3ccccc3c2=O)c(O)c([N+](=O)[O-])c1	HCMV antiviral -91.9 (no result: Vaccinia mCherry, VACV Venus inh, LASV entry inh)
Cc1ccc(S/C(=N/S(=O)(=O)c2ccc(Cl)cc2)c2ccccc2)cc1	none (no result: HCMV antiviral, Marburg entry inh, FMDV inh, LASV entry inh)
CCN(CC)CCCN(C(=O)c1cccc(C)c1)c1nc(-c2ccc(OC)cc2)cs1	HCMV antiviral -95 (no result: Vaccinia mCherry, Marburg entry inh, VACV Venus inh, LASV entry inh)
O=C1[C@H]2[C@H]3[C@H](O)[C@H](O)C/C(=N/OCc4ccccc4)[C@H]3CC[C@@H]2C(=O)N1C1CCCCC1	none (no result: HCMV antiviral, Vaccinia mCherry, FMDV inh, VACV Venus inh, LASV entry inh)
COc1cc2nc(N3CCOCC3)nc(NC(C)C)c2cc1OC	none (no result: HCMV antiviral, Marburg entry inh, FMDV inh, LASV entry inh)
CCN1CCN(c2cc(C)c3cc(NC(=O)Cc4ccc(OC)c(OC)c4)ccc3n2)CC1	VACV Venus inh inconclusive (no result: LASV entry inh)
C=CC[C@@H](CC(=O)N[C@@H](CO)Cc1ccccc1)C(=O)NC[C@@H](OC(=O)[C@@H](CC=C)Cc1ccc(F)cc1)c1ccccc1	none (no result: Marburg entry inh, LASV entry inh)
CN1CCN(c2ncc3nc(-c4ccc(Cl)cc4)c(=O)n(CCC#N)c3n2)CC1	none (no result: HCMV antiviral, Vaccinia mCherry, Marburg entry inh, VACV Venus inh, LASV entry inh)
CCOc1ccc(-c2nc(C#N)c(N3CCCCCC3)o2)cc1	HCMV antiviral -70.1 (no result: Marburg entry inh, LASV entry inh)
Cn1nnnc1SCCCNCc1cccc(OCc2ccccc2Cl)c1	Marburg entry inh inconclusive, LASV entry inh inconclusive
CCOc1cccc(/C=N/NC(=O)c2cc(C3CC3)[nH]n2)c1O	HCMV antiviral -90.0 (no result: Vaccinia mCherry, Marburg entry inh, VACV Venus inh, LASV entry inh)
CCOc1ccccc1CNC(=O)C1CCN(C(=O)N2CC(CC)Oc3ccc(C)cc32)CC1 (stereo unspecified)	FMDV inh 35µM, LASV entry inh inconclusive (no result: Marburg entry inh)
COc1ccc(C[C@H]2CN3C(=NC[C@H]3Cc3ccccc3)N2CCNC(=O)c2ccc(C)c(Br)c2)cc1	Vaccinia mCherry inconclusive, FMDV inh inconclusive, VACV Venus inh 14.1µM (no result: HCMV antiviral, Marburg entry inh, LASV entry inh)
Cn1c(Sc2ccc(Br)cc2)c(C=O)c2ccccc21	Marburg entry inh inconclusive, FMDV inh inconclusive, LASV entry inh 10µM (no result: Vaccinia mCherry)
COc1cc2c(cc1OC)C(c1c[nH]c3ccccc13)NCC2 (stereo unspecified)	none (no result: HCMV antiviral, Vaccinia mCherry, Marburg entry inh, VACV Venus inh, LASV entry inh)
CCOC(=O)C1=C(NC(=S)NC(=O)c2ccccc2)c2ccccc2CC1(C)CC (stereo unspecified)	HCMV antiviral inconclusive, Marburg entry inh 5.8µM, LASV entry inh 2.1µM
Cc1ccc(-c2nnc(SCC(=O)c3ccc(Cl)cc3)n2-c2ccccc2)cc1	none (no result: Marburg entry inh)
CCC(C)Sc1cc(-c2nc3cc(C)ccn3c2NC2CCCCC2)ccc1OC (stereo unspecified)	HCMV antiviral -84!, FMDV inh inconclusive, VACV Venus inh inconclusive (no result: Marburg entry inh, LASV entry inh)
Nn1c(SCc2nc3ccccc3[nH]2)nnc1-c1ccccc1	none (no result: Vaccinia mCherry, VACV Venus inh)
Cc1cccc(N=N/C(=C\O)C(=O)c2ccc(Br)cc2)c1	HCMV antiviral -77, Marburg entry inh 7.9µM, LASV entry inh 5.6µM
Fc1ccc(C(OCCN2CCN(CCCc3ccccc3)CC2)c2ccc(F)cc2)cc1	HCMV antiviral -99, Marburg entry inh 7.1µM, FMDV inh inconclusive, LASV entry inh 3.7µM (no result: Vaccinia mCherry, VACV Venus inh)
